sEH act: increases human soluble epoxide hydrolase activity; P34913; purified human sEH enzymatic activity, activator screen; actives 0.04% (n = 91,000); activation, % at 2 µM; in the data active = activation above about 37%
Target sequence (P34913 whole entry, looked up): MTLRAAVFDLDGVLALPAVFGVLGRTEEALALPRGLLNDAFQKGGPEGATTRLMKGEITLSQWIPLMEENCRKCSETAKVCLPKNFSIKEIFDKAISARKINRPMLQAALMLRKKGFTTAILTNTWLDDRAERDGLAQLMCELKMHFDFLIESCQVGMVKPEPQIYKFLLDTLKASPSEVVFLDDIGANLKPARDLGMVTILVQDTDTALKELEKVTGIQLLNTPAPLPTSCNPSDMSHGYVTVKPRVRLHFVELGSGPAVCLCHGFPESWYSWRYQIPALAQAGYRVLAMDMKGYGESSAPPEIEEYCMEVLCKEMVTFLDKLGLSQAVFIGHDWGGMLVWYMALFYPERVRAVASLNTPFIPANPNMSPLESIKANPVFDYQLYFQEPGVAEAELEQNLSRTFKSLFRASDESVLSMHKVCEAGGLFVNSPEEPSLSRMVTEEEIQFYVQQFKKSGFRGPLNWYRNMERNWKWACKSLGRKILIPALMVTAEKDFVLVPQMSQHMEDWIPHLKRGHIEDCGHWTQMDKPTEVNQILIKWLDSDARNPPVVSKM
PTPN22 act: activators of human LYP (PTPN22) phosphatase; Q9Y2R2; recombinant LYP, DiFMUP fluorescence; 0 = plate median, 100 = signal doubled; activation, % at 2 µM; actives 0.11% (n = 96,000); AID 697;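 active = activation at 2 µM above a set limit, the mean plus 5 SD, cut at about 37% in these data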
LYP inh 2: blocks human PTPN22 phosphatase activity | Q9Y2R2 | recombinant LYP catalytic domain, DiFMUP fluorescence | inhibition, % at 2 µM | actives 0.21% (n = 96,000);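 active = inhibition at 2 µM at or above a set limit, the screen mean plus 3 SD, cut at about 24% in these data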;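 also: 0% = DMSO with enzyme and 100% = enzyme fully blocked by orthovanadate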
MT1-MMP txn act: MT1-MMP promoter transcription activation; HT1080 MT1-MMP promoter luciferase reporter, luminescence, overnight; active compounds read high; activation factor at 10 µM; actives 0.16% (n = 86,000); AID 750;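 active = activation factor of at least 2 for MT1-MMP transcription at 10 µM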
E coli RNAP: blocks E. coli RNA polymerase transcription. P0A8V2. fluorescence transcription assay. inhibition, %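 (tested at 10 µM)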. actives 0.2% (n = 62,000). AID 559; in the data active = inhibition above about 20%;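 also: 0% = enzyme without compound and 100% = no enzyme blank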
sEH inh: blocks human soluble epoxide hydrolase activity | P34913 | recombinant human sEH enzymatic activity assay | inhibition, % at 2 µM | actives 0.34% (n = 91,000) | AID 707; in the data active = inhibition above about 80%
LYP act confirm: confirmation of human LYP phosphatase activators; shares compounds with PTPN22 act; Recombinant LYP, DIFMUP fluorescence, activation; zero set by plate's median compound well; activation, % at 2 µM; 100 tested, under 10 active; AID 1031; call rule not given here
* marks the source's active call; other numbers are inactive results; x = not tested or not shown. A selection: hits, their analogues and other compounds. The true share with any hit is near 0.64%.

SMILES	sEH act	PTPN22 act	LYP inh 2	MT1-MMP txn act	E coli RNAP	sEH inh	LYP act confirm
COCCN1C(=O)C(O)=C(C(C)=O)C1c1ccc(OC)c(OC)c1 (configuration not stated)	-4	-6	5	0.9	24*	3	x
COC(=O)c1ccc(C(NC(=O)OCc2ccccc2)/C(I)=C/[C@@H](C)C(=O)NCCc2c[nH]c3ccccc23)cc1 (some centres not stated)	x	x	x	1.1	x	x	x
COC(=O)c1ccc(C(NC(=O)OCc2ccccc2)/C(F)=C/[C@@H](C)C(=O)NCCN2CCOCC2)cc1 (some centres not stated)	x	x	x	1.1	x	x	x
c1ccc(-c2nnc(SCCC3OCCCO3)o2)cc1	15	47*	-42	x	x	-16	-2
CC(=O)N1C2(C=CC1(C)C(=O)NCCN1CCOCC1)CCCCC2 (configuration not stated)	x	x	x	1.2	x	x	x
Cc1cc(=O)[nH]c(SC/C=C/c2ccccc2)n1	-6	-4	1	1.1	5	6	x
O=C(N/N=C/c1ccc(O)cc1)c1csc2ccccc12	-84	-4	6	x	x	84*	x
OCCCCCN=c1cc(-c2ccccc2)oc2ccc(Cl)cc12	6	40*	-38	1.4	x	-4	-4
O=C(CCn1c(=O)[nH]c2ccsc2c1=O)N1CCN(Cc2ccc3c(c2)OCO3)CC1	5	45*	-40	x	8	-4	-2
NS(=O)(=O)c1ccc(CNC(=O)/C=C/c2c(Cl)cccc2Cl)cc1	-92	6	-1	x	x	92*	x
COc1cc(/C=N/NC(=O)CSc2cc(C)c(Br)cc2C)ccc1O	-16	6	-7	x	x	18	x
CCn1cc(/C=N\NC(=O)c2csc3ccccc23)c(C)n1	-56	6	-6	x	x	57	x
S=c1[nH]ncn1-c1ccccn1	4	46*	-49	1.3	5	0	-4
O=C(Oc1nsnc1N1CCOCC1)N1CCCCC1	26	4	-6	1.1	x	-33	x
COC(=O)[C@@]1(Cc2ccc(OC)cc2)[C@H]2c3cc(C(=O)N(C)C)n(CCN4CCNC4=O)c3C[C@H]2CN1C(=O)c1ccccc1	x	x	x	1.1	x	x	x
COc1ccc(NC(=O)CSc2nc(C)c3c(c2C#N)CCCC3)cc1	-14	47*	-44	1.1	x	17	3
O=c1c(/C=N/Nc2ccccc2)c(Sc2nnnn2-c2ccccc2)nc2ccccn12	0	-23	24*	x	x	-2	x
C(=C/c1ccnc2nc(SC/C=C/c3ccccc3)nn12)/c1ccccc1	4	-31	33*	x	x	-2	x
CCN(CC)c1ccc(N2C(=O)/C(=C/c3cccs3)SC2=S)cc1	2	1	-4	1.1	x	0	x
CCOc1ccc(CN2CCNC(=O)C2CC(=O)OC)cc1 (configuration not stated)	13	37*	-38	1	4	-14	-5
C=CCn1c(SCC(=O)Nc2nc(C)cs2)nnc1C(CO)NC(=O)c1ccccc1 (configuration not stated)	-1	-4	3	1.2	5	6	x
CCCCNC(=O)c1onc(CSc2ccc(C(C)C)cc2)c1C(=O)O	4	-11	13	x	x	-2	x
COc1ccc2[nH]c(=O)c(CN(C(=O)c3ccccn3)C3CCCCC3)cc2c1	9	-4	4	1.2	9	-11	x
COC(=O)N1CC=CC1(C)C(=O)O (configuration not stated)	x	x	x	1	x	x	x
Cc1cccc(CCNC(=O)C2CCCN(S(=O)(=O)c3cccc4nsnc34)C2)c1 (configuration not stated)	x	x	x	1.1	2	x	x
SMILES	sEH act	PTPN22 act	LYP inh 2	MT1-MMP txn act	E coli RNAP	sEH inh	LYP act confirm
CCOC(=O)c1sc(NC(C)=O)cc1C	x	x	x	1.1	5	x	x
COCCNC(=O)C1(CC(C)C)C=CCN1C(=O)OC (configuration not stated)	x	x	x	1.3	x	x	x
CC(=O)c1cnc2c(-c3ccc(Cl)cc3)cnn2c1C	1	0	0	2.1*	x	2	x
CCC(C)OC(=O)C1C(c2ccccc2)C(C(=O)O)C1c1ccccc1 (configuration not stated)	29	40*	-38	1.1	x	-32	-10
CS(=O)(=O)c1cnc(-c2ccccc2)nc1Oc1ccc(F)cc1	2	42*	-36	x	x	0	-9
COC(=O)c1sccc1NC(=O)c1ccc(C)s1	-2	43*	-50	1.3	x	4	2
CCC(=O)NC(C)C(c1cccs1)N1CCN(c2ccccc2)CC1 (configuration not stated)	8	43*	-48	1.1	x	-6	4
CN(C)c1ccc(/C=C/C=C2/SC(=S)N(c3ccccc3)C2=O)cc1	-2	40*	-38	x	x	5	0
O=C(/C=C/c1ccccc1Cl)NCc1ccccc1	-40	3	0	x	x	39	x
O=C(O)c1sccc1SCc1ccc(Cl)cc1Cl	-5	-2	5	x	x	6	x
CCN(CC(=O)NC(c1ccccc1)c1ccccc1)Cc1nc2ccccc2c(=O)[nH]1	-5	2	-2	1.1	x	8	x
O=C(O)CCn1[nH]c(=O)c2ccccc2c1=O	4	37*	-36	1.7	x	-4	8
COC(=O)c1ccc(C(NC(=O)OCc2ccccc2)/C(=C/[C@@H](C)C(=O)N(C)Cc2ccccc2)C(F)(F)F)cc1 (some centres not stated)	x	x	x	1.2	x	x	x
C=CCn1c(SCC(=O)Nc2c(C)nn(Cc3ccccc3)c2C)nnc1C(O)c1ccccc1 (configuration not stated)	5	43*	-49	1.2	11	-7	-1
Cc1nc(C)c(C(=O)OCC(=O)N2CCN(c3ccccc3)CC2)s1	-6	40*	-37	1	12	6	4
Nc1ccccc1-c1nnc(SCc2ccccc2Cl)[nH]c1=O	-5	-5	3	1.2	x	7	x
CNC(=S)N/N=C/c1c(C)nn(-c2ccccc2)c1Cl	15	9	-12	x	x	-12	x
CCc1cccc(NC(=O)C2CCCC2)c1	6	2	1	1	8	-4	x
Cc1ccc(Nc2nc(N)nc(CN3CCN(C)CC3)n2)cc1	-2	-4	4	1.4	21*	3	x
CCOC(=O)C1=C(CSc2nc(-c3ccccc3)ccc2C#N)OC(N)=C(C#N)C1c1ccccc1 (configuration not stated)	4	39*	-41	1.2	x	-6	-3
CC(C)(C)NCCCCOc1ccc(F)cc1	7	40*	-43	1.1	3	-5	-2
COC(=O)C1=C(CSc2nncn2C)NC(=O)NC1c1ccc(F)cc1 (configuration not stated)	8	50*	-46	1.1	x	-6	6
O=C(c1ccccn1)N(Cc1cc2ccccc2[nH]c1=O)C1CCCCC1	11	41*	-40	1	8	-12	-3
COc1cnc(-c2ccccn2)nc1Sc1ccc(Cl)cc1	12	-28	30*	x	x	-11	x
